Experimental data from the supplement of paper PMC10849652.
The full data set covers some 8,800 targets. This sample favours those with a hit. About 0.5% of all pairs of compound and target were hits. A number with no mark means an inactive call.

What was measured:
Assay in all cases: log2 fold change, soluble protein after heating vs DMSO (PISA); higher = thermal stabilisation; K562 lysate, 10 uM; active = over 0.2 and 3.5 SD of the protein, either way, in both replicates (recomputed)
[1] = compound: C#Cc1cccc(Nc2ncnc3cc(OCCOC)c(OCCOC)cc23)c1 [erlotinib]
In short: (§1)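 K562 pellets were dounce-homogenised in PBS pH 7.4 with 1 mM MgCl2, and the crude extract at 1 mg/mL protein was treated with 10 μM compound for 30 min. Aliquots were heated for 3 min across 48°C-58°C, pooled, and brought to 0.5% NP-40 at 4°C; soluble protein was the supernatant after 21,000xg for 90 min. Soluble protein was quantified by TMTpro 16plex LC-MS/MS with channel sums equalised, and reported as log2 fold change in thermal stability against DMSO controls, with values from duplicates.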

[2] = compound: C/C(=N\NC(=O)C1=CC(=CC=C1)S(=O)(=O)N2CCOCC2)/C3=C(C=CC(=C3)Cl)O
In short: as §1

[3] = compound: C1=CC(=CC=C1C2=NC3=C(N2)C=C(C=C3)C(=O)N)OC4=CC=C(C=C4)Cl
In short: as §1

[4] = compound: C1=CC2=C(C=CC(=C2)/C=C\3/C(=O)NC(=NCC4=CC=CS4)S3)N=C1
In short: as §1

[5] = compound: C1=CC2=NC=CN=C2C=C1/C=C/3\C(=O)NC(=O)S3
In short: as §1

[6] = compound: C1=CC=C(C=C1)C2=NC(=C(N2)C3=CC=NC=C3)C4=CC(=C(C=C4)Cl)O
In short: as §1

[7] = compound: C1=CC=C2C(=C1)C3=NNC4=CC=CC(=C43)C2=O
In short: as §1

[8] = compound: C1CCN(C1)C(=O)NC2=CC=CC(=C2)NC3=NC=C(C(=N3)NCCC4=CN=CN4)Br
In short: as §1

[9] = compound: C1CN(CCC1(CC2=CC=C(C=C2)Cl)N)C3=NC=NC4=C3C=CN4
In short: as §1

[10] = compound: C1COCCN1CCN2C3=CC=CC=C3N=C2NC(=O)C4=CC(=CC=C4)[N+](=O)[O-] [IRAK-1-4 Inhibitor I]
In short: as §1

[11] = compound: C=CC(=O)N1CCC[C@@H](n2nc(-c3ccc(Oc4ccccc4)cc3)c3c(N)ncnc32)C1 [ibrutinib]
In short: as §1

[12] = compound: CC(=O)c1cnc2ccc(-c3cc(Cl)c(O)c(Cl)c3)nc2c1N[C@H]1CC[C@H](CN(C)C)CC1
In short: as §1

[13] = compound: CC(C)(C)Cn1c(N)nc2ccc(-c3[nH]c(C(C)(C)C)nc3-c3ccc(F)cc3)nc21 [ralimetinib]
In short: as §1

[14] = compound: CC(C)(O)CC(=O)NCCn1ccc2ncnc(Nc3ccc(Oc4cccc(C(F)(F)F)c4)c(Cl)c3)c21
In short: as §1

[15] = compound: CC(C)C1=C2N=C(C=C(N2N=C1)NCC3=CC=CC=C3)NCCCCCCN
In short: as §1

[16] = compound: CC1=C(C(CC(=O)N1)C2=CC=C(C=C2)C(F)(F)F)C(=O)NC3=C(C=C4C(=C3)C=NN4)F
In short: as §1

[17] = compound: CC1=C(C2=C(C=C1)C(=O)C3=CC=CC=C3N2CCCN)C
In short: as §1

[18] = compound: CC1=C(C=C(C=C1)NC(=O)C2=CC(=CC=C2)C(C)(C)C#N)NC3=CC4=C(C=C3)N=CN(C4=O)C
In short: as §1

[19] = compound: CC1=C(C=C(C=C1)NC(=O)C2=CC(=CC=C2)N(C)C)NC(=O)C3=CC=C(C=C3)O
In short: as §1

[20] = compound: CC1=CC=C(C=C1)SC2=C3C=C(SC3=CN=C2)C(=O)N
In short: as §1

Chain of UniProt P06732 (P06732 whole entry, looked up): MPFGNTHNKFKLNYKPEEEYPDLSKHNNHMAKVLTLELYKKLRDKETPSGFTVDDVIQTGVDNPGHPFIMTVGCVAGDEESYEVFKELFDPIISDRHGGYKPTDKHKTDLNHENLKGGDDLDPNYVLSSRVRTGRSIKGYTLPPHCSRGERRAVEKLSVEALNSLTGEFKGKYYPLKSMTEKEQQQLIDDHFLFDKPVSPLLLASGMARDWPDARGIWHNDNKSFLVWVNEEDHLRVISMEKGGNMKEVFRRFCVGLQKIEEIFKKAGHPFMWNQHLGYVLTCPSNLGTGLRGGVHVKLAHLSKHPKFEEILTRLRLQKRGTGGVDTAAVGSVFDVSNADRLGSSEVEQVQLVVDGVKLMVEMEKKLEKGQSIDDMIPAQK
Chain of UniProt P33240 (P33240 whole entry, looked up): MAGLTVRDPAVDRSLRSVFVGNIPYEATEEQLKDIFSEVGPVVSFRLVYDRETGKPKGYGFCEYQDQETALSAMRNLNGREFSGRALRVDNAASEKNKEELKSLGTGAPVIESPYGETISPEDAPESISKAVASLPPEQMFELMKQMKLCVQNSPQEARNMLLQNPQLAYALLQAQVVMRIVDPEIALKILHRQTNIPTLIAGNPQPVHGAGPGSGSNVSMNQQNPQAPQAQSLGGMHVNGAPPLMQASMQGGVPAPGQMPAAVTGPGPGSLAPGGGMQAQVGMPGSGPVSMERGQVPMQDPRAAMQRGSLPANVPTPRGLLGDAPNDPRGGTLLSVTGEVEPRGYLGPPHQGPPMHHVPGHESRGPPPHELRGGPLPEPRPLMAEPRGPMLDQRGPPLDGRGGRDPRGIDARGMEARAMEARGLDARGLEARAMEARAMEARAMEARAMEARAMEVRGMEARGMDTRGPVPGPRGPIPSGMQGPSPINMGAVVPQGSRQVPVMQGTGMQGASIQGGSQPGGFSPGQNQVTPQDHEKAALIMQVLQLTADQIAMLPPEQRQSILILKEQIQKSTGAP
Chain of UniProt P04080 (P04080 whole entry, looked up): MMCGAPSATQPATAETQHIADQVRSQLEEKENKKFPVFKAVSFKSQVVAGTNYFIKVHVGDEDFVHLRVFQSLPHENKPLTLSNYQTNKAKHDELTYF
Chain of UniProt A8TX70 (A8TX70 whole entry, looked up): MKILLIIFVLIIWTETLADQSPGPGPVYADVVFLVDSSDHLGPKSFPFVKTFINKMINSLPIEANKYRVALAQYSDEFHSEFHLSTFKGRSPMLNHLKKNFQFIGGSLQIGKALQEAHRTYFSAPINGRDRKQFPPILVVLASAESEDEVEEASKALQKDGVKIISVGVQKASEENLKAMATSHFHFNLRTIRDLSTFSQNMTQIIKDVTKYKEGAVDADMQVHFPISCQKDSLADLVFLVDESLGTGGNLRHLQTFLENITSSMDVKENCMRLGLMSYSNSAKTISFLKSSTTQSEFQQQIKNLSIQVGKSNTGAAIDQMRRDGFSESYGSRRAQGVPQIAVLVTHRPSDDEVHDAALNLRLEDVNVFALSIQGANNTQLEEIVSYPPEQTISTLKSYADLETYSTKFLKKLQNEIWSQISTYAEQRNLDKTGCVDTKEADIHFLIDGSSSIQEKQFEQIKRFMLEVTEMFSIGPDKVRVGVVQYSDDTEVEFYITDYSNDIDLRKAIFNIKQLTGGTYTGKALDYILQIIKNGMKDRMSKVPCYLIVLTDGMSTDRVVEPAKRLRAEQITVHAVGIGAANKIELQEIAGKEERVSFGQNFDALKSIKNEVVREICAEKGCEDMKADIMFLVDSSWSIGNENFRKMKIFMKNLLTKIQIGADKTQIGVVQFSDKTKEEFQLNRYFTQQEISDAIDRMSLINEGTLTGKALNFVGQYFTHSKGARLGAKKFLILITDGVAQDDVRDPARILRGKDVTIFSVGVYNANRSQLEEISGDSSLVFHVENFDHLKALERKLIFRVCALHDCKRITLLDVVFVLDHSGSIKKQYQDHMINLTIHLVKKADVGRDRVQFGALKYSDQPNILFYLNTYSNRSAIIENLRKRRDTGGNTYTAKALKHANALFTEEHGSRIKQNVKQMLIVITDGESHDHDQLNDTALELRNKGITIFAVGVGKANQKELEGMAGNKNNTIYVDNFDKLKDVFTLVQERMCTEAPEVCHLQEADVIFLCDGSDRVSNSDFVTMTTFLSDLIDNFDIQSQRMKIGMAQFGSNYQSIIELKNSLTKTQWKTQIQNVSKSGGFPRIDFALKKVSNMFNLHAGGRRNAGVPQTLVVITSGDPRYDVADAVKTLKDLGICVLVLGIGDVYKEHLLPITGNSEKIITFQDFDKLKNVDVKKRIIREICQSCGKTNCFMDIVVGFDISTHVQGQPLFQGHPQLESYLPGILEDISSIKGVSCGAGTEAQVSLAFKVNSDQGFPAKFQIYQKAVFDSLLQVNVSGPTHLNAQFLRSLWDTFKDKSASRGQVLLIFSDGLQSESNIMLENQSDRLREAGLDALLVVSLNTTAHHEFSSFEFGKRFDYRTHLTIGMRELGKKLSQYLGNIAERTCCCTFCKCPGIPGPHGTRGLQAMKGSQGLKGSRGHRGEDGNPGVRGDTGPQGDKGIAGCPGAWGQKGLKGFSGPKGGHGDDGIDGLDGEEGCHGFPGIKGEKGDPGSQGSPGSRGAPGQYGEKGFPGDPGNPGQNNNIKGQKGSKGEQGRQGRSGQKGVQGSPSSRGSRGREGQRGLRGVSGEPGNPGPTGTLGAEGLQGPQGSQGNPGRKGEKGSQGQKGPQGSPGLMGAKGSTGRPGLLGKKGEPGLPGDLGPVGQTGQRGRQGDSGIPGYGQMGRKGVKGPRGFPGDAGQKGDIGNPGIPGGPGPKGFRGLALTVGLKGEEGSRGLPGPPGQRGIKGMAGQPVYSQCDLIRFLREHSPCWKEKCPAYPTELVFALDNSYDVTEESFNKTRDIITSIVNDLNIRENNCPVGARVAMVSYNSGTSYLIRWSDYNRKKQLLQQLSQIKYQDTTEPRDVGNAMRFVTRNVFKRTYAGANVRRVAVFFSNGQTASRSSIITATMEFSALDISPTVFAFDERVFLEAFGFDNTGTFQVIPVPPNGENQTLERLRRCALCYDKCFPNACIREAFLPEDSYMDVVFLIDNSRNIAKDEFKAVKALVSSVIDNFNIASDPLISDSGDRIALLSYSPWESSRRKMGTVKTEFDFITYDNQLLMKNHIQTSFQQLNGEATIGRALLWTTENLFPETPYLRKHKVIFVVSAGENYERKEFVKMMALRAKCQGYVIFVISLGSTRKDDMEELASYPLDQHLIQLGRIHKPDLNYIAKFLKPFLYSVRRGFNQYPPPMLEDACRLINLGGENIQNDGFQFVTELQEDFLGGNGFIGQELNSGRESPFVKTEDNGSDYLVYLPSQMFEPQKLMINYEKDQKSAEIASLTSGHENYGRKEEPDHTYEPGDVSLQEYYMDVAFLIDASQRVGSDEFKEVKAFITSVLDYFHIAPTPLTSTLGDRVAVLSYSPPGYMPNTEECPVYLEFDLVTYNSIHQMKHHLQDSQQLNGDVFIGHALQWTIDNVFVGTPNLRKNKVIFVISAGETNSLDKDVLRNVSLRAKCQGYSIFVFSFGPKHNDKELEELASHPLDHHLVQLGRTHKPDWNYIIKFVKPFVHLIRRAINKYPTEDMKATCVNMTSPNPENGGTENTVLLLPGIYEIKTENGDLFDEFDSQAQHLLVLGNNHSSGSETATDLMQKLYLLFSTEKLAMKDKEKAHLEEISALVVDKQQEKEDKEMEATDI
Chain of UniProt O60762 (O60762 whole entry, looked up): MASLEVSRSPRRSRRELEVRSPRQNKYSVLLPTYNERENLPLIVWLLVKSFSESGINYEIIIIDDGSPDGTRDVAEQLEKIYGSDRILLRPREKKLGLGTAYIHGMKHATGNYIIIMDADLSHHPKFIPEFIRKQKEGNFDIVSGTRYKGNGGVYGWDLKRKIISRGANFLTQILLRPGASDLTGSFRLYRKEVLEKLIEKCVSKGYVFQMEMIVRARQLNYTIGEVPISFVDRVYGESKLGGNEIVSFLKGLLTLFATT
Chain of UniProt P61024 (P61024 whole entry, looked up): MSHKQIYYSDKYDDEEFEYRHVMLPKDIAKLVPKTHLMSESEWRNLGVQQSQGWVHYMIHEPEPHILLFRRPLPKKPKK
Chain of UniProt Q9BQ75 (Q9BQ75 whole entry, looked up): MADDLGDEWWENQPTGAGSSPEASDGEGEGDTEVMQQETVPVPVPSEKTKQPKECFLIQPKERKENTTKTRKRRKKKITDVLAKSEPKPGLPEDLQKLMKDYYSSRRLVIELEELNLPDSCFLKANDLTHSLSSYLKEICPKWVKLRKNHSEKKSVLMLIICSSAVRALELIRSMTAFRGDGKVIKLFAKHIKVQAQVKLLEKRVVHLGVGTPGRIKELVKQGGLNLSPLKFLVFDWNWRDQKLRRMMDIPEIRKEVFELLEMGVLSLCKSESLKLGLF
Chain of UniProt Q9Y6M4 (Q9Y6M4 whole entry, looked up): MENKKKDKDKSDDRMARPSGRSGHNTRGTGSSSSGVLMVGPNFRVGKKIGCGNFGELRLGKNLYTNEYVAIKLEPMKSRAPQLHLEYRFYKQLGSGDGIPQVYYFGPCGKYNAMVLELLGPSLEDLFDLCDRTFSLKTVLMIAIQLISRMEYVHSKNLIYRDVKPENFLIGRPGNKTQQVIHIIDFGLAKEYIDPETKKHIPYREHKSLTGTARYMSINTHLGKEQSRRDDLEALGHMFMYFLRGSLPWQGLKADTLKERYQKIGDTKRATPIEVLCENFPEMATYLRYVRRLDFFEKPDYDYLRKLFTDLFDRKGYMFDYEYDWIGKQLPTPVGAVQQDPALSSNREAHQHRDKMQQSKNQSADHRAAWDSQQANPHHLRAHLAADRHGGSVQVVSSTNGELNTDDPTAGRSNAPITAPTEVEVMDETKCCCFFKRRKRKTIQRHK
Chain of UniProt Q96MX0 (Q96MX0 whole entry, looked up): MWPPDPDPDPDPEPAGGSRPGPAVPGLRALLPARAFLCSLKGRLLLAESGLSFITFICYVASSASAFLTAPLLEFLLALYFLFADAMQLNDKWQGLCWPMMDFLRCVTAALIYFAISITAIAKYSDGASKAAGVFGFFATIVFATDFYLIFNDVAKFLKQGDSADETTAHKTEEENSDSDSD

Row | Target | log2 fold change [1] | log2 fold change [2] | log2 fold change [3] | log2 fold change [4] | log2 fold change [5] | log2 fold change [6] | log2 fold change [7] | log2 fold change [8] | log2 fold change [9] | log2 fold change [10] | log2 fold change [11] | log2 fold change [12] | log2 fold change [13] | log2 fold change [14] | log2 fold change [15] | log2 fold change [16] | log2 fold change [17] | log2 fold change [18] | log2 fold change [19] | log2 fold change [20]
1 | CMSS1 (UniProt Q9BQ75) | -0.029 | 0.018 | -0.031 | 0.011 | -0.059 | -0.004 | 0.011 | -0.011 | 0.03 | -0.035 | -0.012 | -0.016 | -0.002 | -0.011 | 0.047 | -0.015 | 0.027 | -0.059 | 0.019 | -0.004
2 | COG7 (UniProt P83436) | 0.026 | -0.007 | -0.025 | 0.034 | 0.012 | 0.006 | -0.037 | -0.022 | 0.05 | -0.039 | -0.04 | -0.012 | 0.03 | 0.006 | -0.049 | -0.034 | -0.001 | -0.029 | 0.058 | -0.007
3 | DPM1 (UniProt O60762) | -0.009 | -0.039 | -0.036 | 0.056 | -0.015 | -0.007 | 0.041 | -0.022 | -0.014 | -0.008 | -0.016 | -0.018 | -0.025 | -0.027 | -0.009 | 0.033 | 0.015 | 0.006 | 0.014 | 0.023
4 | DLGAP5 (UniProt Q15398) | -0.015 | 0.023 | -0.006 | -0.024 | -0.02 | 0.026 | -0.021 | -0.013 | -0.013 | -0.009 | 0.004 | 0.02 | -0.018 | 0.005 | -0.036 | -0.009 | -0.007 | -0.012 | 0.016 | -0.003
5 | CSNK1G3 (UniProt Q9Y6M4) | -0.115 | -0.018 | 0.097 | 0.149 | 0.073 | -0.043 | 0.234 | 0.018 | 0.079 | 0.022 | -0.025 | 0.529 (active) | 0.003 | -0.048 | -0.038 | -0.007 | 0.024 | 0.031 | -0.066 | 0.132
6 | CMTM3 (UniProt Q96MX0) | 0.002 | -0.112 | 0.053 | -0.084 | -0.009 | -0.011 | -0.019 | -0.083 | -0.089 | -0.012 | -0.036 | 0.036 | 0.093 | 0.104 | -0.022 | 0.052 | -0.06 | 0.06 | -0.039 | -0.016
7 | COG4 (UniProt Q9H9E3) | 0.029 | -0.015 | -0.05 | -0.015 | -0.018 | 0.008 | -0.057 | 0.011 | 0.039 | 0.009 | 0.014 | 0.005 | -0.007 | -0.042 | -0.029 | 0 | -0.001 | -0.049 | -0.033 | 0
8 | CSTB (UniProt P04080) | -0.024 | 0.054 | -0.016 | 0.018 | 0.004 | -0.028 | 0.031 | -0.015 | 0.031 | 0.082 | 0.017 | -0.047 | 0.03 | -0.065 | 0.019 | -0.059 | 0.037 | 0.121 | 0.009 | 0.021
9 | CHUK (UniProt O15111) | -0.005 | 0.114 | -0.076 | 0.01 | -0.019 | 0.022 | 0.015 | -0.002 | -0.002 | -0.044 | 0.034 | 0.04 | 0.063 | 0.071 | 0.014 | -0.047 | -0.014 | -0.013 | 0.009 | -0.016
10 | DARS (UniProt P14868) | 0.006 | 0.037 | -0.039 | 0.027 | 0.019 | -0.004 | -0.04 | -0.012 | -0.024 | -0.041 | 0.009 | 0.021 | 0.049 | 0.04 | 0.001 | -0.003 | 0.027 | -0.019 | 0.026 | 0.053
11 | COL6A5 (UniProt A8TX70) | 0.064 | 0.161 | 0.02 | -0.062 | -0.167 | 0.027 | 0.014 | 0.014 | -0.052 | 0.046 | 0.046 | -0.023 | -0.083 | -0.141 | 0.018 | 0.063 | -0.038 | 0.108 | -0.011 | -0.053
12 | CSTF2 (UniProt P33240) | -0.036 | -0.002 | 0.048 | -0.048 | 0.044 | 0.011 | -0.04 | 0.002 | 0 | 0.053 | 0.244 (active) | -0.001 | 0.025 | -0.033 | -0.022 | -0.033 | -0.02 | -0.011 | 0.052 | 0.011
13 | CKS1B (UniProt P61024) | -0.058 | -0.097 | -0.037 | 0.042 | 0.008 | 0.121 | 0.092 | 0.038 | -0.012 | -0.018 | 0.049 | 0.01 | -0.161 | -0.034 | 0.011 | 0.055 | 0 | -0.059 | 0.003 | -0.012
14 | CKM (UniProt P06732) | 0.034 | -0.167 | 0.003 | 0.023 | 0.058 | -0.024 | 0 | -0.017 | 0.038 | 0.044 | -0.002 | 0.056 | 0.046 | -0.076 | 0.002 | -0.001 | -0.029 | 0.044 | 0.005 | -0.02
15 | CHORDC1 (UniProt Q9UHD1) | 0.015 | 0.007 | 0.017 | 0.001 | 0.004 | 0.002 | 0.005 | -0.007 | 0.015 | -0.016 | -0.002 | 0.004 | -0.009 | -0.001 | -0.032 | -0.009 | 0.001 | 0.023 | 0.033 | 0.006
16 | CIC (UniProt I3L2J0) | 0.013 | -0.248 | 0.079 | 0.122 | 0.027 | -0.047 | -0.062 | 0.005 | -0.04 | 0.04 | 0.036 | 0.044 | 0.055 | -0.083 | 0.013 | 0.054 | -0.044 | 0.029 | 0.02 | 0.028
